The text below walks through data of PubChem BioAssay (EPA / NIEHS).

Where “and” joins values, the source holds several entries; their conditions need not be identical. Equal values may be shown once. Records with an inconclusive call do not appear. Calls of active or inactive are those of the source. The calls were made as follows: active = hit-call score of the fitted dose curve at least 0.9, where 1 is the maximum; inconclusive = response in the unintended direction; inactive = score below 0.9.

Usually AC50 stands for the concentration at which the activity in the assay is half-maximal.

Experiment [1] in a line: ATG_M_06_XSP2: Attagene TRANS-FACTORIAL Multi-Species (XSP2) HepG2 Assay for M06 Transcription Factor (Internal Marker) (AID 2283811).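 Also: internal background marker reporter mRNA measured by RT-PCR and capillary electrophoresis; hits are increases in signal above the DMSO baseline.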 A digest of the protocol: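 HepG2, multiplexed reporter transfection; 24 h dosing; AR stimulated with 3 nM 6-alpha-fluorotestosterone + 1.5 nM norgestrel; RNA → RT-PCR → 6-FAM primer extension → HpaI → CE. Positive direction vs DMSO.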
The test system of experiment [2] is turtle Estrogen Receptor (ERa), gene 101933533. Nature of the experiment: ATG_trERa_XSP2: Attagene TRANS-FACTORIAL Multi-Species (XSP2) HepG2 Assay for turtle Estrogen Receptor (ERa) (AID 2283812).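 Also: human HepG2 liver cells transiently expressing turtle ERa-Gal4 chimeric receptor; actives raise reporter signal above DMSO so AC50 reflects agonist activity.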 A digest of the protocol: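 HepG2 cells transiently transfected with GAL4-UAS reporter units expressing turtle ERa-Gal4 chimera. Reporter mRNA measured after 24 h dosing by RT-PCR, fluorescent labelling and capillary electrophoresis; gain of signal fitted versus DMSO.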

The target in experiment [3] is GAL4 Transcription Factor (Internal Marker), GAL4 (gene 855828) (UniProt P04386). Kind of experiment: ATG_GAL4_XSP2: Attagene TRANS-FACTORIAL Multi-Species (XSP2) HepG2 Assay for GAL4 Transcription Factor (Internal Marker) (AID 2283814).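 Also: GAL4 reporter mRNA background control in MRTU transfected cells not a receptor target.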 A digest of the protocol:
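HepG2 cells transiently transfected with GAL4-UAS reporter units, stimulated with 3 nM 6-alpha-fluorotestosterone plus 1.5 nM norgestrel, dosed 24 h. Reporter mRNA by RT-PCR/capillary electrophoresis; gain-of-signal fit versus DMSO, background control.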

In experiment [4] the test system is turtle Androgen Receptor (AR), gene 101947425. Nature of the experiment: ATG_trAR_XSP2: Attagene TRANS-FACTORIAL Multi-Species (XSP2) HepG2 Assay for turtle Androgen Receptor (AR) (AID 2283815). A digest of the protocol:
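HepG2 cells transiently transfected with GAL4-UAS reporter units for chimeric NR-Gal4 receptors; 24 h dosing in presence of 3 nM 6-alpha-fluorotestosterone and 1.5 nM norgestrel. Reporter mRNA by RT-PCR and capillary electrophoresis, gain of signal versus DMSO.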

For experiment [5], the target named is chicken Estrogen Receptor (ERa), ESR1 (gene 396099) (UniProt P06212). Nature of the experiment: ATG_chERa_XSP2: Attagene TRANS-FACTORIAL Multi-Species (XSP2) HepG2 Assay for chicken Estrogen Receptor (ERa) (AID 2283817).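 Also: actives raise reporter signal above DMSO so AC50 reflects ER activation.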 A digest of the protocol:
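Transient MRTU transfection of HepG2 → 24 h chemical dosing → TriZol RNA, oligo(dT) RT → PCR, 6-FAM primer extension, HpaI digest → CE quantitation of chicken ERa-Gal4-driven reporter mRNA. Positive direction vs DMSO.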

In experiment [6] the test system is zebrafish Estrogen Receptor (ER2a), gene 317734. Kind of experiment: ATG_zfER2a_XSP2: Attagene TRANS-FACTORIAL Multi-Species (XSP2) HepG2 Assay for zebrafish Estrogen Receptor (ER2a) (AID 2283818).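 Also: hits raise reporter mRNA so AC50 reflects activation of zebrafish ER2a.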 A digest of the protocol:
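HepG2 cells transiently transfected with GAL4-UAS reporter units and chimeric zebrafish ER2a-Gal4, exposed 24 h; medium contains 3 nM 6-alpha-fluorotestosterone and 1.5 nM norgestrel. Reporter mRNA quantified by RT-PCR, HpaI digestion, capillary electrophoresis; gain versus DMSO.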

For experiment [7], the system named is frog Estrogen Receptor (ER), gene 398734. Nature of the experiment: ATG_frER1_XSP2: Attagene TRANS-FACTORIAL Multi-Species (XSP2) HepG2 Assay for frog Estrogen Receptor (ER) (AID 2283821).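 Also: hits raise reporter mRNA above DMSO baseline so potency means agonist or activator.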 A digest of the protocol:
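Steps: transfect HepG2 with multiple reporter transcription units; treat with chemical for 24 h; isolate RNA, reverse-transcribe, PCR-amplify, label with 6-FAM, digest with HpaI; resolve fragments by capillary electrophoresis. Signal is scored against DMSO.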

Experiment [8] concerns zebrafish Estrogen Receptor (ER2b), gene 317733. Nature of the experiment: ATG_zfER2b_XSP2: Attagene TRANS-FACTORIAL Multi-Species (XSP2) HepG2 Assay for zebrafish Estrogen Receptor (ER2b) (AID 2283823).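 Also: fitted upward as reporter gain over DMSO so potency reflects activation.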 A digest of the protocol:
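Transfect HepG2 with GAL4-UAS reporter constructs; dose chemicals, 24 h; isolate RNA, RT-PCR, FAM-label, HpaI digest; capillary electrophoresis. Gain-of-signal vs DMSO.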

Experiment [9] has as its system zebrafish Androgen Receptor (AR), gene 100005148. Nature of the experiment: ATG_zfAR_XSP2: Attagene TRANS-FACTORIAL Multi-Species (XSP2) HepG2 Assay for zebrafish Androgen Receptor (AR) (AID 2283825).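 Also: hits raise reporter mRNA above DMSO so AC50 reflects agonist-type gain.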 A digest of the protocol: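 Zebrafish AR–GAL4 chimera transiently expressed with GAL4-UAS reporter in HepG2 cells, co-stimulated with 3 nM 6-alpha-fluorotestosterone and 1.5 nM norgestrel; 24 h dosing, reporter mRNA read by RT-PCR/capillary electrophoresis versus DMSO.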

The test system of experiment [10] is frog Estrogen Receptor (ER2), gene 100174814. Kind of experiment: ATG_frER2_XSP2: Attagene TRANS-FACTORIAL Multi-Species (XSP2) HepG2 Assay for frog Estrogen Receptor (ER2) (AID 2283828). A digest of the protocol:
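Multiplexed transactivation in HepG2: frog estrogen receptor fused to Gal4 drives a UAS reporter. Signal is reporter mRNA after 24 h treatment.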

For experiment [11], the target named is Peroxisome proliferator-activated receptor gamma (Homo sapiens) (UniProt P37231). Nature of the experiment: ATG_hPPARg_XSP2: Attagene TRANS-FACTORIAL Multi-Species (XSP2) HepG2 Assay for human Peroxisome Proliferator-activated Receptor gamma (PPARg) (AID 2283829).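 Also: actives raise reporter mRNA above DMSO so AC50 reflects PPARg activation.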 A digest of the protocol: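 Transient MRTU transfection, HepG2; TRANS format (exogenous NR-Gal4 chimeras). 24 h chemical exposure with 3 nM 6-alpha-fluorotestosterone and 1.5 nM norgestrel present. Readout: reporter mRNA via RT-PCR/CE fluorescence, up-direction vs DMSO.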
Sequence of Peroxisome proliferator-activated receptor gamma (Homo sapiens) (P37231 whole entry, looked up, the tested form may be a part): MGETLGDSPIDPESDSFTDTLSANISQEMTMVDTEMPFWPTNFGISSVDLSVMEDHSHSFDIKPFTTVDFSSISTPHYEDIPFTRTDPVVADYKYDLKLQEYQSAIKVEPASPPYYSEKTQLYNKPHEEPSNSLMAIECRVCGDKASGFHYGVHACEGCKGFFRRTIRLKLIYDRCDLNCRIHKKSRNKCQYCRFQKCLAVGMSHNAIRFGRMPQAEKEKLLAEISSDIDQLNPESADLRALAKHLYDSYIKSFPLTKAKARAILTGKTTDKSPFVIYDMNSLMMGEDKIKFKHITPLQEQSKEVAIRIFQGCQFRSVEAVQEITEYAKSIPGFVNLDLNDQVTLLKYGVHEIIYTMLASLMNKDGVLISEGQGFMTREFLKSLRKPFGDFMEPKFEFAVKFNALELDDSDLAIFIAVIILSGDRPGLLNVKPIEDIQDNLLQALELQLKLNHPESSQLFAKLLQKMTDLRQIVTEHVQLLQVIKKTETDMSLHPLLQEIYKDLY

The target in experiment [12] is Nuclear receptor subfamily 1 group I member 2 (Mus musculus) (UniProt O54915). Nature of the experiment: ATG_mPXR_XSP2: Attagene TRANS-FACTORIAL Multi-Species (XSP1) HepG2 Assay for mouse Pregnane X Receptor (PXR) (AID 2283831). A digest of the protocol: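 Transient HepG2 transfection, multiplexed GAL4-UAS reporters, NR-GAL4 chimeras. 24 h compound exposure. Readout: reporter mRNA, RT-PCR, fluorescent capillary electrophoresis; positive direction vs DMSO baseline.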
Sequence of Nuclear receptor subfamily 1 group I member 2 (Mus musculus) (O54915 whole entry, looked up, the tested form may be a part): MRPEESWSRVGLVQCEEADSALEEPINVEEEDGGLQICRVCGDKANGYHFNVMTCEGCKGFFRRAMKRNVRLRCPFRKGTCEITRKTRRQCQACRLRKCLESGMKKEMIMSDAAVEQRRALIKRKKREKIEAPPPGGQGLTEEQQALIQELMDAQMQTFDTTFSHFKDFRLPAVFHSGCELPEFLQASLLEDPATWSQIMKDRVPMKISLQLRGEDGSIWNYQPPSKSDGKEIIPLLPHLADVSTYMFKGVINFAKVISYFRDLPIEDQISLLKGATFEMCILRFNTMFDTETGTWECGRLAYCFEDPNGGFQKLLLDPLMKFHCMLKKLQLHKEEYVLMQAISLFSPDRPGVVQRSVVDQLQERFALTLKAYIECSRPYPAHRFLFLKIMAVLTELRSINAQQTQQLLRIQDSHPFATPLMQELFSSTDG

Experiment [13] addresses zebrafish Thyroid Hormone Receptor alpha (TRa), thraa (gene 30670) (UniProt Q98867). Kind of experiment: ATG_zfTRa_XSP2: Attagene TRANS-FACTORIAL Multi-Species (XSP1) HepG2 Assay for zebrafish Thyroid Hormone Receptor alpha (TRa) (AID 2283832).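 Also: actives raise zebrafish TRa-Gal4 reporter transcript above DMSO baseline.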 A digest of the protocol: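 HepG2 transiently transfected with GAL4-UAS reporter units and chimeric zebrafish TRa-Gal4; reporter mRNA quantified after 24 h dosing by RT-PCR, HpaI digestion and capillary electrophoresis fluorescence. Gain of signal vs DMSO; XSP2 medium contains 3 nM 6-alpha-fluorotestosterone, 1.5 nM norgestrel.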

Experiment [14] concerns zebrafish Peroxisome Proliferator-activated Receptor gamma (PPARg), gene 557037. Nature of the experiment: ATG_zfPPARg_XSP2: Attagene TRANS-FACTORIAL Multi-Species (XSP2) HepG2 Assay for zebrafish Peroxisome Proliferator-activated Receptor gamma (PPARg) (AID 2283833).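 Also: actives increase reporter signal over DMSO so AC50 reflects activation.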 A digest of the protocol:
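Transfect HepG2 with multiplexed GAL4-UAS reporter constructs; dose chemical 24 h; isolate RNA, reverse-transcribe, PCR-amplify, label and digest reporter products; resolve by capillary electrophoresis. Activity taken as increase over DMSO.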

The target of experiment [15] is Estrogen receptor beta (Homo sapiens) (UniProt Q92731). Kind of experiment: ATG_hERb_XSP2: Attagene TRANS-FACTORIAL Multi-Species (XSP2) HepG2 Assay for human Estrogen Receptor (ERb) (AID 2283813).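 Also: actives raise reporter mRNA above DMSO so AC50 reflects agonist induction.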 A digest of the protocol: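 HepG2 cells transiently transfected with GAL4-UAS reporter units and chimeric human ERb-Gal4, 24 h exposure. Reporter mRNA quantified by RT-PCR with FAM labelling, HpaI digestion and capillary electrophoresis; gain of signal versus DMSO.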
Sequence of Estrogen receptor beta (Homo sapiens) (Q92731 whole entry, looked up, the tested form may be a part): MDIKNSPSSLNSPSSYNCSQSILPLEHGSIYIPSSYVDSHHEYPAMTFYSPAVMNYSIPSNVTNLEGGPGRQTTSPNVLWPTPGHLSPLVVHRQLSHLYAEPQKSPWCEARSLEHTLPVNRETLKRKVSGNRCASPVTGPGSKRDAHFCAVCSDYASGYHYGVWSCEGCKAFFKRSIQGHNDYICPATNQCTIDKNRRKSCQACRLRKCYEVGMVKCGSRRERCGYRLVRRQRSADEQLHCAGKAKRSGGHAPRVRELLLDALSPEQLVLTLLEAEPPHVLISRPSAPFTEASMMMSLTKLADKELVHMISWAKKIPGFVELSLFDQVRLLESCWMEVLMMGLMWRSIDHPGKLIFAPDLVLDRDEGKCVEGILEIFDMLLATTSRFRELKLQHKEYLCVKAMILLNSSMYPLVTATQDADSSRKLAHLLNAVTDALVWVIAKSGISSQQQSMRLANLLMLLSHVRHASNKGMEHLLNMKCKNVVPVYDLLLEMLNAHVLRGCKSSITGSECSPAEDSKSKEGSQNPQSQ

Experiment [16] concerns the target zebrafish Estrogen Receptor (ER1), esr1 (gene 259252) (UniProt P57717). Nature of the experiment: ATG_zfER1_XSP2: Attagene TRANS-FACTORIAL Multi-Species (XSP2) HepG2 Assay for zebrafish Estrogen Receptor (ER1) (AID 2283816). A digest of the protocol: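 HepG2 cells transiently transfected with a GAL4-UAS reporter and a chimeric zebrafish ER1-Gal4 construct, dosed 24 h. Reporter mRNA quantified by RT-PCR, labelling, HpaI digestion and capillary electrophoresis, relative to DMSO.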

Experiment [17] relates to chicken Androgen Receptor (AR), gene 422165. Kind of experiment: ATG_chAR_XSP2: Attagene TRANS-FACTORIAL Multi-Species (XSP2) HepG2 Assay for chicken Androgen Receptor (AR) (AID 2283819).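 Also: hits raise reporter mRNA above DMSO so potency is for activation.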 A digest of the protocol:
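HepG2 cells transiently transfected with chicken AR–GAL4 chimeric reporter constructs, stimulated with 3 nM 6-alpha-fluorotestosterone plus 1.5 nM norgestrel, dosed 24 h. Reporter mRNA quantified by RT-PCR and capillary electrophoresis; gain of signal fitted versus DMSO.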

Experiment [18] concerns frog Androgen Receptor (AR), gene 399456. Nature of the experiment: ATG_frAR_XSP2: Attagene TRANS-FACTORIAL Multi-Species (XSP2) HepG2 Assay for frog Androgen Receptor (AR) (AID 2283824).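 Also: actives raise reporter signal above DMSO so AC50 reflects agonist-like induction.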 A digest of the protocol:
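HepG2 cells transiently transfected with GAL4-UAS reporter units and frog (Xenopus laevis) AR-Gal4 chimera; reporter mRNA measured 24 h after dosing by RT-PCR and capillary electrophoresis. Gain of signal fitted relative to DMSO baseline.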

Experiment [19] addresses mouse Peroxisome Proliferator-activated Receptor gamma (PPARg), Pparg (gene 19016) (UniProt P37238). Nature of the experiment: ATG_mPPARg_XSP2: Attagene TRANS-FACTORIAL Multi-Species (XSP2) HepG2 Assay for mouse Peroxisome Proliferator-activated Receptor gamma (PPARg) (AID 2283830).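 Also: hits are gains in reporter mRNA above DMSO so AC50 marks activation.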 A digest of the protocol:
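HepG2 cells transiently transfected with GAL4-UAS reporter units for chimeric NR-Gal4 proteins including mouse PPARg, exposed 24 h; medium contained 3 nM 6-alpha-fluorotestosterone and 1.5 nM norgestrel. Reporter mRNA quantified by RT-PCR, HpaI digestion and capillary electrophoresis, vs DMSO.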

Sequence of chicken Estrogen Receptor (ERa), ESR1 (gene 396099) (P06212 whole entry, looked up, the tested form may be a part): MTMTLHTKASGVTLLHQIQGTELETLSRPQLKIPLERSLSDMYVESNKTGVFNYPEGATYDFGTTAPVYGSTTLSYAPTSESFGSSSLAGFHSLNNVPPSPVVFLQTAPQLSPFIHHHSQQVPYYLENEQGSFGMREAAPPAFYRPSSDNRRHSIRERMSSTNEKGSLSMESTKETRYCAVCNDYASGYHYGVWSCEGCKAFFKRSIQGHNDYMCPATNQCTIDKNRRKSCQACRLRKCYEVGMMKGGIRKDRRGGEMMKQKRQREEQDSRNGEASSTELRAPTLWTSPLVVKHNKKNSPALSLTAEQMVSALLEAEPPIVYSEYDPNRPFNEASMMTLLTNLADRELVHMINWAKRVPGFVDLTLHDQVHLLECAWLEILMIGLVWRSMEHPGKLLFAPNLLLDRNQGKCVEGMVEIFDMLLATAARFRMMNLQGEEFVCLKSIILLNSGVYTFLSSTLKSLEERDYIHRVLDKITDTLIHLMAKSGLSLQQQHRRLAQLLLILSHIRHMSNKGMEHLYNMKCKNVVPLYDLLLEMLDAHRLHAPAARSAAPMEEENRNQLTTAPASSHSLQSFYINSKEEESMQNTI
Sequence of mouse Peroxisome Proliferator-activated Receptor gamma (PPARg), Pparg (gene 19016) (P37238 whole entry, looked up, the tested form may be a part): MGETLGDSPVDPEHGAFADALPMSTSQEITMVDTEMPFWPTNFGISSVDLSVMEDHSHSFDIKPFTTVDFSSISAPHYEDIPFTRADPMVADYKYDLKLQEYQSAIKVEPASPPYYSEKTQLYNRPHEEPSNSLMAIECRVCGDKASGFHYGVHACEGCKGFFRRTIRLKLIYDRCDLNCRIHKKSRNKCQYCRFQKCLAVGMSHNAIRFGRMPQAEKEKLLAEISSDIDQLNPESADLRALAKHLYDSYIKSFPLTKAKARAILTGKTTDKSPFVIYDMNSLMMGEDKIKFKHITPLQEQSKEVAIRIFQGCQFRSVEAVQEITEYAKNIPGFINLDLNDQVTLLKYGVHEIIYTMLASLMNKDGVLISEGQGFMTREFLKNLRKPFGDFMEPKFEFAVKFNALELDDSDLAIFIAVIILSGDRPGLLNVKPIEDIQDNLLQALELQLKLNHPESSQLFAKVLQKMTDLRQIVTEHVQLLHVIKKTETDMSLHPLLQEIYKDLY
Sequence of zebrafish Thyroid Hormone Receptor alpha (TRa), thraa (gene 30670) (Q98867 whole entry, looked up, the tested form may be a part): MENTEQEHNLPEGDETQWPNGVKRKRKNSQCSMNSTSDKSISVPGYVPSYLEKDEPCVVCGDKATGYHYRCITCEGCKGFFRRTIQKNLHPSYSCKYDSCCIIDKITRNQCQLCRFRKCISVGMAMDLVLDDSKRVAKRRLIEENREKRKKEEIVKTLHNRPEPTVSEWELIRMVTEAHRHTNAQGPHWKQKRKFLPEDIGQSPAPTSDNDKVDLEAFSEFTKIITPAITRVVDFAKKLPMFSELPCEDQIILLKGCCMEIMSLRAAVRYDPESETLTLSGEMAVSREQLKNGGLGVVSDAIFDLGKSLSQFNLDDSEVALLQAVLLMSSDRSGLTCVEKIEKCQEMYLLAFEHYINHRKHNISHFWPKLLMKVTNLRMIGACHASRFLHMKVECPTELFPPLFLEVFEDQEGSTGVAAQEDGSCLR
Sequence of zebrafish Estrogen Receptor (ER1), esr1 (gene 259252) (P57717 whole entry, looked up, the tested form may be a part): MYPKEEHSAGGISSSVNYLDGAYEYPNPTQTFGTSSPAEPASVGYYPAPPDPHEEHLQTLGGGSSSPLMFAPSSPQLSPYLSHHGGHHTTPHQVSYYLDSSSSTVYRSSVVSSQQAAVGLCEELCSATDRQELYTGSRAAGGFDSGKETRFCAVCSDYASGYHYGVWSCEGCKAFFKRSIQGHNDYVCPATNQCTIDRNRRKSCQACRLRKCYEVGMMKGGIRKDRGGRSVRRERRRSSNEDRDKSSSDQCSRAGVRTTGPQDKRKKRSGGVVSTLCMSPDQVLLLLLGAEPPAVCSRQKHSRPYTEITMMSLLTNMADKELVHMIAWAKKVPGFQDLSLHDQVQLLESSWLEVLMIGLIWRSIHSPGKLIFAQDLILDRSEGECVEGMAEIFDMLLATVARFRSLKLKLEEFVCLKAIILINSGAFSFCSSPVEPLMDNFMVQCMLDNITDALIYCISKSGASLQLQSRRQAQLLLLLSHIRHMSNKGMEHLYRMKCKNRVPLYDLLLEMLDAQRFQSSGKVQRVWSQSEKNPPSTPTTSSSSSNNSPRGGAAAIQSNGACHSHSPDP
Sequence of GAL4 Transcription Factor (Internal Marker), GAL4 (gene 855828) (P04386 whole entry, looked up, the tested form may be a part): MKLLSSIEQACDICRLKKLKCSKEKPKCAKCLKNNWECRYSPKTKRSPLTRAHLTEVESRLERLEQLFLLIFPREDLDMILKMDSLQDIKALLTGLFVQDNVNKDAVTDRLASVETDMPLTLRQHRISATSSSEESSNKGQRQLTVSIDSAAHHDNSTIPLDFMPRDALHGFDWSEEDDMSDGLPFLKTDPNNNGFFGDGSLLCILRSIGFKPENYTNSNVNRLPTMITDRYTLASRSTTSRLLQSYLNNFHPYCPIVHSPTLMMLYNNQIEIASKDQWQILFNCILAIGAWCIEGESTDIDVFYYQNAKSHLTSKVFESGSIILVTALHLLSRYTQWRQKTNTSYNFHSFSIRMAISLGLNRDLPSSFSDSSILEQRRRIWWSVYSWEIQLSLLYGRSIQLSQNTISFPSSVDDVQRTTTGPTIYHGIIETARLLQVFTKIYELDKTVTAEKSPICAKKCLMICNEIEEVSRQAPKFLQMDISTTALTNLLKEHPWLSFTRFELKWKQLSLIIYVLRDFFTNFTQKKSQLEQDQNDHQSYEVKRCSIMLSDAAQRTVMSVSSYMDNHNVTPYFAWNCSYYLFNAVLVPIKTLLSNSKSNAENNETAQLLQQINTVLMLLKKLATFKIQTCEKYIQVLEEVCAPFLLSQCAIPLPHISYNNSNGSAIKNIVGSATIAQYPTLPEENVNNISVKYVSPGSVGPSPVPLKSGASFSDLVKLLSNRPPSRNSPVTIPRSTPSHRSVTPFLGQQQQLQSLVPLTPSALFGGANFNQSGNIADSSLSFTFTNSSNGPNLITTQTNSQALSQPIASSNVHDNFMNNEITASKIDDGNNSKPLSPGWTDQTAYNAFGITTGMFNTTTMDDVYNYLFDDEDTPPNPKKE

Take `O=c1c(-c2ccc(O)cc2)coc2cc(O)cc(O)c12`: the molecule was classed as inactive in experiment [1], in [3], in experiment [4], in experiment [9], in experiment [11] and in experiment [12]. Moreover, the molecule was called inactive in experiment [13] and in experiment [14]. In addition, the AC50 was 213 nM (active) and 25.4 nM (active) in experiment [2]; 467 nM (active) and 29.3 nM (active) in [5]; 41.6 nM (active) and 4.15 nM (active) in experiment [6]; 126 nM (active) and 17.4 nM (active) in experiment [7]; 366 nM (active) and 55.1 nM (active) in [8]; 174 nM (active) and 6.08 nM (active) in [10].
For `O=C(O)Cc1cc(I)c(Oc2ccc(O)c(I)c2)c(I)c1`, the result in experiment [1], in [2], in experiment [15], in experiment [4], in experiment [16] and in [5] was inactive. Further, the molecule was classed as inactive in [6], in [17], in experiment [7], in experiment [8], in experiment [18] and in [9]. Besides, the molecule was classed as inactive in experiment [10] and in experiment [14]. For the same molecule, the AC50 is 1 µM (active) and 390 nM (active) in experiment [19]; 0.00602 µM (active) in [13].
Turning to `CC(C)(c1cc(Br)c(O)c(Br)c1)c1cc(Br)c(O)c(Br)c1`, the result in experiment [1], in experiment [2], in experiment [15], in experiment [5], in experiment [7] and in [8] was inactive. For the same molecule, the call in experiment [9] and in [13] was inactive. The figures for the AC50 in experiment [19] and in [14] were 3.77 µM (active) and 14.4 µM (active), respectively.
